About 83,000 compounds went through this panel and 20% of them were active in at least one assay; those are over-represented in the sample as a whole.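 How to read the values: 0–100, growth inhibition (40 = 60% inhibited); 0, no net growth; -100 to 0, cell death (-40 = 40% of starting cells died; -100 = all dead).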 Active and inactive are the calls of the source. How the source made its calls: active means growth percent below 10; inactive means the rest.

This assay has as its system SR leukemia. As to the kind of experiment: NCI-60 one-dose screen, 48 h (100 = growth as untreated, 0 = no growth, -100 = all killed). The conditions noted are these: 10 µM unless noted.
For the compound `CC1(C)CC[C@]2(C(=O)N3CCOCC3)CC[C@]3(C)C(=CC[C@@H]4[C@@]5(C)C/C(=C/c6ccncc6)C(=O)C(C)(C)[C@@H]5CC[C@]43C)[C@@H]2C1`, the growth was -31.3% (active).

For the compound `O=C(Nc1cccnc1Nc1ccc(Cl)cc1)c1cn(Cc2ccc(F)cc2)nn1`, the growth is 106% (inactive).

With `C=C1C(=O)O[C@H]2[C@H]1CC/C(CNC(=O)c1cc3ccccc3[nH]1)=C\CC[C@@]1(C)O[C@@H]21`, the growth was -37.4% (active).

On to `C=CCN=C(N)SCCCCCCSC(N)=NCC=C`, for which the growth is 93.7% (inactive).

Regarding `CNC(=O)c1c(NC(=O)c2ccc(C(C)(C)C)cc2)sc2c(CN(C)C)c(O)ccc12`, the growth is 3.65% (active).

On to `COc1ccc(C/C(C)=C(\c2ccc(O)cc2)c2ccc(OCCN3CCCC3)cc2)cc1`, for which the growth is 82.4% (inactive).

`S=c1ssnc1-c1cccs1`: the growth was 98.6% (inactive).

`COc1cc(/C=C/c2cc(/C=C/c3ccc(O)c(OC)c3)n(C(=O)Nc3ccc(F)cc3)n2)ccc1O`: the growth was 2.53% (active).

As to `COc1cc2c3c(n(CCCCNCCCn4c5c(c6cc(OC)c(OC)cc6c4=O)C(=O)c4cc6c(cc4-5)OCO6)c(=O)c2cc1OC)-c1cc2c(cc1C3=O)OCO2`, the growth was 66.6% (inactive).

For `COc1cc(-c2cc(-c3ccc(Nc4ncnc5cc(Cl)ccc45)cc3)nc(N3CCN(C)CC3)n2)cc(OC)c1OC`, the growth was 42.7% (inactive).

For `COc1cc(C(=O)/C=C/c2ccc(N3CCN(C)CC3)cc2)cc(OC)c1OC`, the growth is 91.2% (inactive).

Turning to `Cc1ccc2[nH]c(=O)c3c(c2c1)OC(N)=C(C#N)C31C(=O)c2cccc3cccc1c23` (stereo not given), the growth is 92.9% (inactive).

`Cn1c(=O)c2c(nc(NC3=NS(=O)(=O)c4ccccc43)n2Cc2ccccc2)n(C)c1=O`: the growth is 108% (inactive).

For the compound `COc1ccc(C/C(C)=C(/c2ccc(OCCN3CCCCCC3)cc2)c2ccc(OC(=O)NCc3ccccc3)cc2)cc1`, the growth was -43.2% (active).

`Cn1cc(-c2csc(-c3cn(C(=O)OC(C)(C)C)c4ccccc34)n2)c2ccnc(Cl)c21`: the growth is 26% (inactive).

Consider `CCN(C(=O)N1CCN(c2cc3c(cc2F)c(=O)c(C(=O)O)cn3C2CC2)CC1)c1nc(-c2ccc(C)cc2)cs1`, for which the growth is 17.2% (inactive).

Regarding `COC(=O)c1nc(-c2ccccc2)oc1S(=O)(=O)N1CCC(C(N)=O)CC1`, the growth is -3.16% (active).

With `CCCCSCC(=O)c1ccccc1`, the growth was 88.3% (inactive).

Turning to `Cc1ccc(Nc2nc(-c3ccc(F)cc3)c(C#N)c(=O)n2C)cc1`, the growth is 62.3% (inactive).

On to `COc1cccc(OC)c1Oc1c(-c2nc3ccccc3s2)c(C)nn1-c1ccccc1`, for which the growth is 6.99% (active).

`Cc1ccccc1CNc1c2ccccc2nc2ccccc12`: the growth is 2.71% (active).

As to `COc1ccc2nc3ccccc3c(NCc3ccc(F)cc3)c2c1`, the growth is -1.12% (active).

On to `O=C1NC(=O)c2c1c1c3ccccc3[nH]c1c1oc3cc(Br)ccc3c21`, for which the growth was 24.4% (inactive).

Regarding `COc1ccc(-c2nnc(SCC(=O)Nc3ccc(/C(C)=N\O)cc3)n2-c2ccccc2)cc1OC`, the growth was 95.4% (inactive).

For the compound `CC1=CCC[C@@H]2C1(C)CC[C@H](C)[C@@]2(C)CC1=CC(=O)C(SC(C)(C)C)=CC1=O` (stereo not given in full), the growth was 74% (inactive).

For the compound `CCn1cc(CNc2ccc(C(=O)Nc3cc4cc(OC)c(OC)cc4c(C)n3)cc2)c(C)n1`, the growth is 32.8% (inactive).

Regarding `CCCCN1C(=O)/C(=c2\sc3n(c2=O)NC2C(N=3)N(CC)C(=O)N2CC)c2ccccc21` (stereo not given), the growth was 24.5% (inactive).

For `NC(=O)c1c(NC(=O)c2ccc(Cl)cc2)sc2c1CCC(=O)C2`, the growth was 13.3% (inactive).

For `CC1(C)CC[C@]2(C(=O)O)CC[C@]3(C)C(=CC[C@@H]4[C@@]5(C)C[C@@H](Cc6cn([C@@H]7O[C@H](CO)[C@@H](O)[C@H](O)[C@H]7O)nn6)[C@H](O)C(C)(C)[C@@H]5CC[C@]43C)[C@@H]2C1`, the growth is 94.7% (inactive).

As for `CCNCc1ccc(O)c2ncccc12`, the growth is 19% (inactive).

Take `CC(C)c1ccc(C(=O)Nc2sc3cc(O)ccc3c2C#N)cc1`: the growth is 0.658% (active).

Turning to `CCOC(=O)c1c(NC(=O)CSc2n[nH]c3nc4ccccc4n23)sc(CC)c1C`, the growth is -28.6% (active).

In the case of `COc1cccc(/C=C/C(=O)c2cc3c(N)c(C(=O)Nc4cccc(Cl)c4C)sc3nc2C)c1`, the growth is 7.93% (active).

For `Cc1nn(-c2ccccc2)c(N2CCCCC2)c1/C=N/NC(=O)Cn1c(=O)sc2ccccc21`, the growth was 93.9% (inactive).

Regarding `COC(=O)Cc1nc(C#N)c(N(C)C)o1`, the growth was 94.9% (inactive).

Regarding `N=C(N)c1ccc(-c2ccc(-c3ccc(Cl)cc3Cl)s2)cc1F`, the growth was -6.47% (active).

Turning to `C/C(C=O)=C\c1ccc2c(c1)OCO2`, the growth was 109% (inactive).

With `Cc1ccc(/C=C(\C#N)C(=O)Nc2ncc(Cc3cc(Cl)ccc3Cl)s2)o1`, the growth was 90.1% (inactive).

For `C[C@@H]1CC[C@@]2(OC1)O[C@H]1C[C@H]3[C@@H]4CC=C5C[C@@H](O[C@@H]6O[C@H](CO)[C@@H](O[C@@H]7O[C@@H](CO)[C@H](O)[C@H]7O)[C@H](O)[C@H]6O[C@@H]6O[C@@H](C)[C@H](O)[C@@H](O)[C@H]6O)CC[C@]5(C)[C@H]4CC[C@]3(C)[C@H]1[C@@H]2C`, the growth was -58.5% (active).

Take `CCOC(=O)c1cn2ncnc(Oc3ccc(NC(=O)NC4CC4)c(F)c3)c2c1C`: the growth is 84.6% (inactive).

For the origin of these results see PubChem BioAssay (NCI).
